Compound activity (PubChem)
An excerpt weighted towards active compounds, which were near 1.7% of everything screened.
MIN6 prolif-1 = MIN6 beta-cell proliferation induction | MIN6 cells proliferation, ATPlite luminescence, 48 h; cells starved in 0.2% serum; 100% = growth in 10% serum | proliferation, % at 10 µM | 0.29% of 330,000 active;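 active = compounds whose signal lies at least 3.5 SD above the mean of all wells on their plate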
CHT inh = inhibits the human high affinity choline transporter; 0.86% of 310,000 active; B-score at 10 µM; CHT-expressing cells, membrane potential dye, choline response; stronger effect = lower value; AID 488975; Q9GZV3;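 active = B-score over 3 SD under the library average, and starting fluorescence ratio not unusually high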;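 note: choline stimulus applied at its EC90 after an EC20 pre-addition; B-score computed on integrated fluorescence ratio after choline addition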
Target sequence (Q9GZV3 whole entry, looked up): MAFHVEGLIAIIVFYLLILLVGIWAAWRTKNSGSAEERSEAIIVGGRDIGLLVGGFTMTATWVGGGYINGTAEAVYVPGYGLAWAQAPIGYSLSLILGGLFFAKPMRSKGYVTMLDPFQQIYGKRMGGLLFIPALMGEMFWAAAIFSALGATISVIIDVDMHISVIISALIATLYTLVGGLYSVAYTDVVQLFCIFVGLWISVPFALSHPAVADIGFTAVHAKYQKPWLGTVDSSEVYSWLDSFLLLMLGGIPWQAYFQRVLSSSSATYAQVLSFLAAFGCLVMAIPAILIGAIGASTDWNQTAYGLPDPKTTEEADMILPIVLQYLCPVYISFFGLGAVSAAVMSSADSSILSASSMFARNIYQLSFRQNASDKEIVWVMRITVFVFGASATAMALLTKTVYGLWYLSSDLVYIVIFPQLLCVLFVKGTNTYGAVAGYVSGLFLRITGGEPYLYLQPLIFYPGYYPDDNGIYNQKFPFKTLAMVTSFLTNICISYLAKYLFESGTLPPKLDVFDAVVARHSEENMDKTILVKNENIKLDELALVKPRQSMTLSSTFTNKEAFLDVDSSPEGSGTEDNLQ
TAG inh = triacylglycerol accumulation inhibition; H9c2 cells, Nile Red lipid (TAG) fluorescence; cells loaded with 200 µM oleic acid; inhibition, % at 12.5 µM; 0.66% of 230,000 active; AID 651582;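 active = pattern-corrected inhibition of lipid staining of at least 50% with the nuclear-stain viability signal not falling by more than 50%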
CHT allo act = allosterically activates the human high affinity choline transporter. Q9GZV3. CHT-expressing cells, membrane potential dye, choline EC20; stronger effect = higher value; LV-AA mutant CHT in HEK293 cells. B-score at 10 µM. 0.49% of 310,000 active;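 active = initial fluorescence not abnormally high and integrated response B-score, plate-corrected, over 3 SD above library mean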
MIN6 prolif-2 = MIN6 beta-cell replication induction, confirmed. shares compounds with MIN6 prolif-1. MIN6 beta-cell proliferation, ATPlite luminescence, 48 h; cells kept in 0.2% serum; scaled between 0.2% and 10% serum. proliferation increase, % at 50 µM. 920 tested, under 10 active;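 active = proliferation increase above 40% at any of the four tested concentrations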
Numbers stand for hits.

`COc1ccc(/C=C/C(=O)OCC(=O)c2cc(C)ccc2C)cc1` gave TAG inh inactive.
CCn1c(Oc2ccc(F)cc2)nc2c1c(=O)n(C)c(=O)n2C was read as MIN6 prolif-1 7.3, CHT inh inactive, TAG inh inactive, CHT allo act inactive and MIN6 prolif-2 inactive.
`O=C1c2oc3ccccc3c(=O)c2C(c2ccc(O)cc2)N1c1nccs1` (centres undefined) gave MIN6 prolif-1 inactive, CHT inh inactive, TAG inh inactive and CHT allo act inactive.
For CC(=O)N1CCc2cc(S(=O)(=O)N3CCCCCC3)ccc21 the results were MIN6 prolif-1 inactive, CHT inh inactive and CHT allo act inactive.
`Cc1ccc(SC(CC(=O)c2ccc(C)cc2)C(=O)O)cc1` (centres undefined) gave MIN6 prolif-1 inactive, CHT inh inactive, TAG inh inactive and CHT allo act inactive.
Cc1cc(Br)c(NC(=O)COC(=O)C2CCCCC2)c(Br)c1 was read as MIN6 prolif-1 10.6, TAG inh inactive and MIN6 prolif-2 inactive.
Screening CC(C)c1ccc(NC(=O)CCNS(=O)(=O)c2cccc3nsnc23)cc1 returned MIN6 prolif-1 4.6, CHT inh inactive, CHT allo act inactive and MIN6 prolif-2 inactive.
N#CCCn1cc(C(=O)N2CCOCC2)c(-c2ccc3c(c2)OCCO3)n1 was read as MIN6 prolif-1 inactive, CHT inh inactive, TAG inh inactive and CHT allo act inactive.
Cc1cc(NC(=O)CCC(=O)N(Cc2cccs2)C(C)(C)C(=O)NC2CCCCC2)no1 was read as MIN6 prolif-1 6.2, CHT inh inactive, CHT allo act inactive and MIN6 prolif-2 inactive.
`O=C(CSc1ccc2nnc(CCNC(=O)c3ccccc3)n2n1)NCCc1ccccc1` gave MIN6 prolif-1 10.4, CHT inh inactive, TAG inh inactive, CHT allo act inactive and MIN6 prolif-2 inactive.
For Cc1ccccc1C(=O)N/N=C/c1cccc2ccccc12 the results were MIN6 prolif-1 inactive, CHT inh inactive and CHT allo act inactive.
For CCOC(=O)c1c(NC(=O)Cc2cccs2)sc(C(=O)N2CCCCC2)c1C the results were MIN6 prolif-1 9.5, CHT inh inactive, TAG inh inactive, CHT allo act inactive and MIN6 prolif-2 inactive.
CCOC(=O)C1CCN(C(=O)CCC2CCCC2)CC1 was read as MIN6 prolif-1 6.1, CHT inh inactive, TAG inh inactive, CHT allo act inactive and MIN6 prolif-2 inactive.
COc1ccc(C2Nc3ccccc3C(=O)N2c2ccc(C)cc2)cc1Cn1cc([N+](=O)[O-])cn1 (centres undefined) was read as MIN6 prolif-1 inactive, CHT inh inactive and CHT allo act inactive.
Screening Cc1cccn2c(=O)c(/C=C(\C#N)C(N)=O)c(N3CCN(c4ccccc4)CC3)nc12 returned MIN6 prolif-1 6.9, CHT inh inactive, CHT allo act inactive and MIN6 prolif-2 inactive.
Screening CCOc1cc(N2CCOCC2)c(OCC)cc1NC(=O)c1cnccn1 returned MIN6 prolif-1 9.3, TAG inh inactive and MIN6 prolif-2 inactive.
For NS(=O)(=O)c1ccc(NC(=O)c2ccc3c(c2)CCCC3)cc1 the results were MIN6 prolif-1 5.3, CHT inh inactive, CHT allo act inactive and MIN6 prolif-2 inactive.
`CCOc1ccccc1-n1c(SCC(=O)N2CCCc3ccccc32)nnc1-c1cccnc1` gave MIN6 prolif-1 6.6, CHT inh inactive, CHT allo act inactive and MIN6 prolif-2 inactive.
O=C(OCCCc1cc2ccccc2c(=O)o1)N1CCOCC1 was read as MIN6 prolif-1 7.8, TAG inh inactive and MIN6 prolif-2 inactive.
Screening Cc1ccccc1NC(=O)N(O)C1(C#N)CCCCC1 returned TAG inh inactive.
CSc1cccc(NC(=O)CNC(=O)C2CCCCC2)c1 was read as MIN6 prolif-1 11.3, CHT inh inactive, TAG inh inactive, CHT allo act inactive and MIN6 prolif-2 inactive.
CC(C)CCN(C(=O)c1ccccn1)c1c(N)n(Cc2ccccc2)c(=O)[nH]c1=O was read as MIN6 prolif-1 inactive and TAG inh inactive.
COc1ccccc1C(=O)Nc1ccnn1C1CCN(C2CCCCC2)CC1 was read as TAG inh inactive.
Screening CCN(CC)CCCNC(=O)c1cc(-c2ccc(O)cc2)on1 returned MIN6 prolif-1 inactive, CHT inh inactive, TAG inh inactive and CHT allo act inactive.
For CC(C)CCNC(=O)CN(Cc1ccccc1)C(=O)CCC(=O)Nc1ccccn1 the results were MIN6 prolif-1 inactive, CHT inh inactive and CHT allo act inactive.
`CCN(C(=O)CSc1ncccn1)c1c(N)n(Cc2ccccc2)c(=O)[nH]c1=O` gave MIN6 prolif-1 15.9, TAG inh inactive and MIN6 prolif-2 inactive.
For CC(C)Sc1nc2c(cnn2-c2ccc(Cl)cc2)c(=O)[nH]1 the results were MIN6 prolif-1 10.8, CHT inh inactive, CHT allo act inactive and MIN6 prolif-2 inactive.
`Cc1cc2nc(C)c(=O)n(C)c2cc1C` gave MIN6 prolif-1 7.3, CHT inh inactive, CHT allo act inactive and MIN6 prolif-2 inactive.
For Cc1c(CC(=O)O)c(=O)oc2cc(OCc3ccc(Br)cc3)ccc12 the results were MIN6 prolif-1 inactive, CHT inh inactive and CHT allo act inactive.
`CC1(C)CC(=O)C/C(=N/NC(=O)C2CCN(S(=O)(=O)c3cccs3)CC2)C1` gave MIN6 prolif-1 9.3, CHT inh inactive, CHT allo act inactive and MIN6 prolif-2 inactive.
O=C(NC(=S)NCCc1ccccc1)C1CCCCC1 was read as MIN6 prolif-1 inactive, CHT inh inactive, TAG inh inactive and CHT allo act inactive.
For COc1ccccc1CN1[C@@H](CC(=O)O)c2cc(F)ccc2S1(=O)=O the results were MIN6 prolif-1 inactive, CHT inh inactive, TAG inh inactive and CHT allo act inactive.
For Nc1ncnc2c1ncn2[C@H]1C[C@H](O)[C@@H](COP(=O)(O)O)O1 the results were MIN6 prolif-1 12.9, CHT inh inactive, TAG inh inactive, CHT allo act inactive and MIN6 prolif-2 inactive.
For COC(=O)c1ccc(C(=O)N2CCCC(C)(C(=O)NS(=O)(=O)C3CC3)C2)cc1 (centres undefined) the results were TAG inh inactive.
Cc1ccccc1CN(C)C(=O)c1ccc2ccccc2n1 was read as MIN6 prolif-1 inactive, CHT inh inactive and CHT allo act inactive.
For CCOC(=O)C1CCCCN1Cc1ccc(OC)c(OC)c1 (centres undefined) the results were MIN6 prolif-1 8.0, CHT inh inactive, TAG inh inactive, CHT allo act inactive and MIN6 prolif-2 inactive.
Screening Cc1ccc(Nc2nc(NCC3CCCO3)nc(N)c2[N+](=O)[O-])cc1C (centres undefined) returned MIN6 prolif-1 0.0, CHT inh inactive, CHT allo act inactive and MIN6 prolif-2 inactive.
CCOC(=O)C1CCN(C(=O)c2ccc(C)o2)CC1 was read as MIN6 prolif-1 9.3, TAG inh inactive and MIN6 prolif-2 inactive.
CN(C(=O)CN1CCCCCC1)c1c(N)n(Cc2ccccc2)c(=O)[nH]c1=O was read as MIN6 prolif-1 11.7, TAG inh inactive and MIN6 prolif-2 inactive.
For COc1cc2c(c(OC)c1OC)-c1ccc(SC)c(=O)cc1C(NC(=O)c1ccccc1)CC2 (centres undefined) the results were TAG inh inactive.
